Some test systems named below: SK-MEL-2 melanoma; EKVX NSCLC; SN12C renal; UO-31 renal; TK-10 renal; ACHN renal; CAKI-1 renal; A498 renal; CCRF-CEM leukemia; MOLT-4 leukemia; SR leukemia; RPMI-8226 leukemia; OVCAR-8 ovarian; OVCAR-5 ovarian; OVCAR-4 ovarian; SK-OV-3 ovarian; IGROV1 ovarian; OVCAR-3 ovarian; HS 578T breast; NCI/ADR-RES ovarian.
Assay in all cases: NCI-60 one-dose screen, 48 h (100 = growth as untreated, 0 = no growth, -100 = all killed)
What all share (conditions): 10 µM unless noted

About 83,000 compounds went through this panel and 20% of them were active in at least one assay; those are over-represented in the sample as a whole.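 Values shown are percent growth following 48 h exposure of cells in 96-well plates to a single concentration of compound; below 10 was considered active.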 Unmarked numbers belong to inactive results. Calls of active or inactive are those of the source.

For the compound `COc1ccc2cc(-c3ccc(C(=O)NN)c(C)n3)ccc2c1`, the growth in the experiment on SK-MEL-2 melanoma was 102%; with EKVX NSCLC it was 99.5%; in the experiment on SN12C renal, 96.6%; in the experiment on UO-31 renal, 83.5%; in the experiment on TK-10 renal, 95.6%; with ACHN renal, 103%. The growth in the experiment on CAKI-1 renal was 103%; in the experiment with A498 renal, 90.7%; with CCRF-CEM leukemia it was 91.3%; in the experiment with MOLT-4 leukemia, 74%; with SR leukemia, 78.4%; with RPMI-8226 leukemia it was 101%. Further, the growth is 102% with OVCAR-8 ovarian; 91.6% with OVCAR-5 ovarian; 90.8% in the experiment with OVCAR-4 ovarian; 95.7% in the experiment with SK-OV-3 ovarian; 101% in the experiment with IGROV1 ovarian; 91.9% in the experiment on OVCAR-3 ovarian. For the same compound, the growth in the experiment on HS 578T breast is 99.4%; with NCI/ADR-RES ovarian, 105%.
Consider `Cc1ccccc1NC(=O)CN(C)C`, for which the growth in the experiment on SK-MEL-2 melanoma is 84.8%; in the experiment on EKVX NSCLC, 108%; in the experiment on SN12C renal, 97%; in the experiment with UO-31 renal, 81.2%; in the experiment on TK-10 renal, 86.8%; in the experiment on ACHN renal, 99.6%. For the same compound, the growth was 103% in the experiment with CAKI-1 renal; 83.8% in the experiment with A498 renal; 107% with CCRF-CEM leukemia; 94.2% with MOLT-4 leukemia; 104% in the experiment on SR leukemia; 111% in the experiment on RPMI-8226 leukemia. Moreover, the growth in the experiment with OVCAR-8 ovarian is 108%; in the experiment on OVCAR-5 ovarian, 95.8%; in the experiment on OVCAR-4 ovarian, 118%; in the experiment with SK-OV-3 ovarian it was 101%; in the experiment with IGROV1 ovarian it was 96%; in the experiment on OVCAR-3 ovarian it was 113%. For the same compound, the growth is 113% with HS 578T breast and 101% in the experiment with NCI/ADR-RES ovarian.
For the compound `Cc1ccc(NSc2ccccc2[N+](=O)[O-])cc1`, the growth with SK-MEL-2 melanoma was 23.5%; in the experiment on EKVX NSCLC, 50.1%; with SN12C renal it was 40.3%; in the experiment with UO-31 renal, 33.1%; with TK-10 renal, 51.7%; in the experiment on ACHN renal, 50.4%. Further, the growth in the experiment on CAKI-1 renal is 34.2%; in the experiment on A498 renal it was 6.22% (active); in the experiment with CCRF-CEM leukemia it was 12.4%; in the experiment with MOLT-4 leukemia, 29.5%; in the experiment with SR leukemia, 9.72% (active); in the experiment with RPMI-8226 leukemia, 19.9%. Besides, the growth with OVCAR-8 ovarian is 33.1%; in the experiment with OVCAR-5 ovarian it was 49.7%; with OVCAR-4 ovarian it was 73.2%; with SK-OV-3 ovarian, 28.3%; in the experiment with IGROV1 ovarian, 38%; in the experiment on OVCAR-3 ovarian, 7.41% (active). The growth was 32.2% in the experiment with HS 578T breast and 14% in the experiment with NCI/ADR-RES ovarian.
For `C=C(C)[C@@H]1CC[C@@]2(C(=O)O)CC[C@]3(C)C(CCC4[C@@]5(C)CCC(OS(=O)(=O)c6ccccc6)C(C)(C)C5CC[C@]43C)C12` (stereo not given in full), the growth with SK-MEL-2 melanoma was 70.3%; with EKVX NSCLC, 25.4%; with SN12C renal, 62.2%; in the experiment with UO-31 renal, 48.5%; with TK-10 renal, 59.8%; with ACHN renal, 49.7%. In addition, the growth is -15.5% (active) in the experiment with CAKI-1 renal; 84.2% in the experiment on A498 renal; 62.4% in the experiment with CCRF-CEM leukemia; 51.7% in the experiment with MOLT-4 leukemia; 56.7% in the experiment on SR leukemia; 30.4% with RPMI-8226 leukemia. Also, the growth with OVCAR-8 ovarian was 38.1%; in the experiment on OVCAR-5 ovarian, 89.7%; in the experiment on OVCAR-4 ovarian, 54.7%; in the experiment on SK-OV-3 ovarian, 74.4%; in the experiment on IGROV1 ovarian it was 93.7%; in the experiment on OVCAR-3 ovarian it was 50.8%. For the same compound, the growth is 67.5% in the experiment on HS 578T breast and 52.5% with NCI/ADR-RES ovarian.
Turning to `CC(=O)C(C(C)=O)c1nc2sc3cc(Cl)ccc3n2c(=N)c1C#N`, the growth with SK-MEL-2 melanoma was 86.8%; with EKVX NSCLC, 70.7%; in the experiment with SN12C renal, 90%; with UO-31 renal, 58.4%; in the experiment on TK-10 renal, 117%; in the experiment on ACHN renal it was 84%. The growth in the experiment on CAKI-1 renal was 85.7%; in the experiment on A498 renal it was 84.5%; in the experiment on CCRF-CEM leukemia it was 91.9%; with MOLT-4 leukemia, 67%; with SR leukemia, 33.6%; in the experiment with RPMI-8226 leukemia, 60.8%. The growth is 90.5% with OVCAR-8 ovarian; 94.8% in the experiment with OVCAR-5 ovarian; 71.9% with OVCAR-4 ovarian; 93.8% in the experiment with SK-OV-3 ovarian; 70.4% in the experiment on IGROV1 ovarian; 86.1% in the experiment on OVCAR-3 ovarian. In addition, the values for the growth with HS 578T breast and in the experiment with NCI/ADR-RES ovarian were 48.5% and 88.3%, respectively.
Consider `COc1ccc(-c2c(N)n[nH]c2-c2ccccc2O)cc1OC`, for which the growth with SK-MEL-2 melanoma was 88.2%; with EKVX NSCLC, 92.4%; with SN12C renal it was 104%; with UO-31 renal, 62.6%; with TK-10 renal it was 98.5%; with ACHN renal, 102%. The growth in the experiment with CAKI-1 renal is 21.6%; with A498 renal it was 118%; in the experiment with CCRF-CEM leukemia, 81.8%; with MOLT-4 leukemia, 97%; in the experiment with SR leukemia it was 53.9%; in the experiment on RPMI-8226 leukemia, 52.8%. In addition, the growth was 68.3% in the experiment with OVCAR-8 ovarian; 92.2% in the experiment on OVCAR-5 ovarian; 94.7% in the experiment with OVCAR-4 ovarian; 84.1% with SK-OV-3 ovarian; 94.6% with IGROV1 ovarian; 108% in the experiment on OVCAR-3 ovarian. Further, the growth with HS 578T breast is 91.7%; with NCI/ADR-RES ovarian, 98.2%.
In the case of `O=c1oc2ccc(Cl)cc2cc1-c1cs/c(=N/N=C\c2ccc(Cl)cc2)n1/N=C/c1ccc(Cl)cc1`, the growth is 92.6% with SK-MEL-2 melanoma; 107% in the experiment on EKVX NSCLC; 94% in the experiment on SN12C renal; 90.1% in the experiment with UO-31 renal; 99.4% in the experiment on TK-10 renal; 112% in the experiment on ACHN renal. For the same compound, the growth in the experiment on CAKI-1 renal was 110%; in the experiment on A498 renal, 83.9%; in the experiment with CCRF-CEM leukemia it was 104%; with MOLT-4 leukemia, 93.8%; in the experiment on SR leukemia, 83.4%; with RPMI-8226 leukemia, 103%. Further, the growth was 96.5% in the experiment on OVCAR-8 ovarian; 107% in the experiment on OVCAR-5 ovarian; 98.5% in the experiment on OVCAR-4 ovarian; 111% in the experiment with SK-OV-3 ovarian; 108% with IGROV1 ovarian; 106% in the experiment on OVCAR-3 ovarian. Moreover, the figures for the growth with HS 578T breast and in the experiment on NCI/ADR-RES ovarian were 101% and 106%, respectively.

These data come from PubChem BioAssay (NCI).
